Measured values reported in ChEMBL document CHEMBL3988442, “University of Dundee, Small-Polar-MMV Screening Library” (2021).
Out of some 53,000 compounds screened, about 900 (1.7%) showed an effect of 50% or more. The sample holds strong results, similar compounds and a random draw of the others, so the mix is not that of the screen.

System: Mycobacterium tuberculosis
Assay: Cornell - Phenotypic assay to identify agents that inhibit growth of Mycobacterium tuberculosis
Format: functional
Parameters: scale not given: direction of the effect not stated beside the values
Conditions: 10 mM as filed; unlikely as a test dose

Row | Compound | Percent Effect [%]
1 | CC(=O)N1CCN(c2nc3c(cnn3C(C)(C)C)c(=O)[nH]2)CC1 | 26.42
2 | Cc1[nH]/c(=N\C(=O)c2csc(NC3CCCC3)n2)sc1C | 105
3 | Cc1ccc(CSc2nc(N)cc(NCCC(N)=O)n2)cc1 | 44.65
4 | CCOCC(=O)Nc1nccn1Cc1ccccc1Cl | 48.83
5 | Cc1cc(C)c2cc(CNCc3ccc(C)o3)c3nn(C)c(=O)n3c2c1 | -2.639
6 | CCc1noc(C(C)N2CCN(c3ccc(C#N)cn3)CC2)n1 (stereo not given) | -10.8
7 | CN1CCN(C(=O)c2cc(-c3cnc(N4CCCC4)nc3)cn2C)CC1 | 2.355
8 | Cc1cc(C(F)(F)F)n2nc(C3CCN(S(=O)(=O)N(C)C)CC3)cc2n1 | -8.533
9 | Cc1cc(CN(C)C(=O)C2CC(=O)N(Cc3cccnc3)C2)on1 (stereo not given) | 14.11
10 | Cc1csc(CN2CC[C@H]3C[C@@H](c4nnc(C)[nH]4)O[C@@H]3C2)n1 | -4.039
11 | Cn1ncc2c(N3CCC(CCO)CC3)nc(C(C)(C)C)nc21 | 26.71
12 | CCCn1ncc(-c2ccnc(NC3CCSC3)n2)c1C (stereo not given) | -4.809
13 | CO[C@@H]1CCN(C(=O)c2cc(C)on2)C[C@@H]1Cc1ccccc1 | -19.48
14 | CSc1nc(O)c(Cc2ccccc2)c(=O)n1-c1ccccc1 | 18.81
15 | Cc1cc(O)cc(=O)n1CCCC(=O)Nc1n[nH]c2cc(Br)ccc12 | 104.6
16 | Cc1cc2ccccc2n1CCC(=O)N1CCCC1Cn1cccn1 (stereo not given) | 91.97
17 | CNC(=O)C(C)CN(C)C(=O)Nc1cc(F)cc(Br)c1 (stereo not given) | 72.87
18 | CN(C)c1nccc(C2CN(c3ccccc3)CCO2)n1 (stereo not given) | 59.44
19 | O=C(CNc1ccc(OC2CCOC2)cc1)NCc1ccco1 (stereo not given) | 37.67
20 | Cc1cccc(CN2C[C@@H]3CN(C(=O)NC(C)C)C[C@@H]3C2=O)n1.O=C(O)C(F)(F)F | 25.36
21 | O=C(CC1CCCC1)N1CCC(c2noc(-c3ccccn3)n2)CC1 | 12.79
22 | CC(C)C[C@H](N)COc1cccc(F)c1Oc1ccccc1 | 5.347

Row | Compound | Percent Effect [%]
23 | Cc1nc(N(C)C)nc(C)c1NS(=O)(=O)c1ccc(OC(F)(F)F)cc1 | 21.9
24 | NC(=O)CN1CCCCC1c1nc(N)ncc1-c1cccc(F)c1 (stereo not given) | -18.13
25 | Cc1ccc(C(=O)N2CC(=O)N(Cc3ccco3)CC(O)C2)cc1 (stereo not given) | 7.151
26 | Cc1cc(-c2ccc(=O)n(CCNC(=O)C3CCC3)n2)c(C)o1 | -20.09
27 | CC(OCC1CC1)C(=O)N1CCCN(Cc2nccn2C(C)C)CC1 (stereo not given) | 14.16
28 | CCC(=O)N1CCC(c2cc(Nc3ncccn3)nc(C)n2)C1 (stereo not given) | -34.07
29 | CCN(Cc1cccc(Cl)c1)Cc1ncc(C(C)(C)C)o1 | 0.2424
30 | CC(=O)NC1CCN(C(=O)Nc2cccc(C(F)(F)F)c2)CC1 | 20.69
31 | CCn1c(CN(C)Cc2cnc(C)s2)nc2c(F)cccc21 | 21.09
32 | CC(C)N(C)S(=O)(=O)N(C)Cc1ccc2c(c1)OCO2 | -6.095
33 | OC[C@H]1CCCN1c1nccc(-c2c[nH]nc2C2CCCCC2)n1 | 4.191
34 | COCCn1ccc2cc(C(=O)NC3CCOC(C)(C)C3)ccc21 (stereo not given) | 51.29
35 | CC(=O)N1CCC(c2noc(C3CCC(=O)N3)n2)CC1 (stereo not given) | 5.586
36 | Clc1cnc(NCc2ccccc2N2CCOCC2)nc1 | 11.26
37 | Cc1nccn1CCCn1cncc1-c1ccc2c(c1)CC(C)N2C.Cl (stereo not given) | 20.63
38 | CCCNC(=O)C(C)N1CCC(C(=O)Nc2cnn(CC)c2)CC1 (stereo not given) | -1.052
39 | CN1CC(=O)N(c2cccc(F)c2)CC12CCNC2 (stereo not given) | -13.58
40 | O=C(O)C(F)(F)F.c1ccc(CN2CCc3ncnc(-c4ccsc4)c3CC2)nc1 | 15.9
41 | Cc1cccc(CN2C[C@@H]3OCCN(c4ccnc(N(C)C)n4)[C@@H]3C2)c1.O=C(O)C(F)(F)F | 24.83
42 | Cn1cc(N2C(=O)CC[C@@H]3[C@H]2CCN3Cc2cccc(C#N)c2)cn1.O=C(O)C(F)(F)F.O=C(O)C(F)(F)F | 14.16
43 | Cc1nc(C2CCCN2CC(=O)Nc2cc(C(C)(C)C)nn2C)no1 (stereo not given) | -17.86
44 | Fc1ccc(NCc2ncc[nH]2)cc1Br | 55.27

Row | Compound | Percent Effect [%]
45 | Cc1onc(-c2ccncc2)c1C(=O)NC1CCCOC1 (stereo not given) | 52.15
46 | CCOCCCn1c(NC(=O)c2ccc(C)nc2)nc2ccccc21 | 49.04
47 | CCCn1cc(NC(=O)Nc2ccc(F)c(C(=O)NC)c2)cn1 | 69.43
48 | CCc1ccc(C(=O)NCC2CCCN2CC)o1 (stereo not given) | 3.045
49 | Cc1cc(C)n(CC2CN(Cc3cccc(C#N)c3)CCO2)n1 (stereo not given) | 14.78
50 | CN(C)[C@@H]1CN(Cc2cccnc2)C[C@H]1c1cn(C)c2ccccc12.Cl | 6.134
51 | CC(NC(=O)N1CCN(c2ncccn2)CC1)c1ccc(C#N)cc1 (stereo not given) | -12.2
52 | CSCC[C@@H]1CN2CCC[C@H]2CN1Cc1cn(C)nc1C | -32.61
53 | c1ccc(CN2CCC(c3nccnc3-n3ccnc3)CC2)cc1 | -13.47
54 | CCNC(=O)CCc1c(C)nc2cc(O)nn2c1C | 3.574
55 | Cc1cc(NC(=O)NCc2ccncc2)ccc1OC(C)C | 88.24
56 | O=C(c1cc(-n2cccn2)ccn1)N(CC(F)(F)F)C1CCCC1 | 17.65
57 | CCS(=O)(=O)N1CC(c2nc(-c3cccs3)no2)C1 | 8.063
58 | CS(=O)(=O)N[C@@H]1CN(C(=O)c2ccccn2)[C@@H]2CCCO[C@@H]21.O=C(O)C(F)(F)F | 24.81
59 | CCC(C)N1CCc2nc(N3CCCC3)nc(NC(C)C)c2C1 (stereo not given) | -13.77
60 | COCCCN(C)c1nc(-c2ccncc2)nc(C)c1C | 79.79
61 | Cc1ccc(S(=O)(=O)Nc2ccc(-n3cccc3C(=O)O)c(C)c2)cc1 | 24.84
62 | Cc1cc(-c2ccccc2Cl)nc(N)n1 | 22.73
63 | COc1ccc(Oc2cncc(C3CCCN3C(C)=O)n2)cc1 (stereo not given) | -6.062
64 | Cc1ccc(C2(CN3CCN(Cc4cn(C)nc4C)CC3)CC2)cc1.Cl | 56.88
65 | Cc1cc(CN2CCN(C(C)c3nc(C(C)C)no3)CC2)no1 (stereo not given) | -1.591
66 | COc1cccc2c1OCC(CNc1ccc(C)nn1)C2 (stereo not given) | 22.84

Row | Compound | Percent Effect [%]
67 | O=C(NCCCOCC1CCCO1)c1cccnc1N1CCOCC1 (stereo not given) | -37.06
68 | CS(=O)(=O)N1CCN(C(=O)c2cncs2)CC(C(N)=O)C1 (stereo not given) | 53.86
69 | CNC(=O)CNC(=O)c1ccc(-c2scnc2C)nc1 | 51.37
70 | Cc1nnc2ccc(N3CCC4(CCOC4)C3)nn12 (stereo not given) | 16.18
71 | O=C(O)Cn1nc(-c2ccccc2F)ccc1=O | 3.999
72 | Cc1ccc(CN2CCC3(CC2)C(=O)Nc2ccccc23)s1.O=C(O)C(F)(F)F | 18.05
73 | CN1C[C@@H](C(=O)NCC(F)(F)F)[C@@]2(CCc3ccccc3C(=O)N2)C1 | 4.729
74 | Cc1noc(Cl)c1CC(=O)N1CCCC1Cn1cccn1 (stereo not given) | 17.08
75 | c1cc2c(cc1CN1CCN(Cc3noc(C4CC4)n3)CC1)OCO2 | 10.54
76 | O=C(O)c1sccc1Oc1ccc(NC(=O)C2CC2)cc1 | 55.89
77 | CCc1ncc(S(C)(=O)=O)c(C2CCCNC2)n1 (stereo not given) | 21.49
78 | Cc1cc2c(cc1Cl)C=CC1(CCN(CC(=O)NC3CCCC3)CC1)O2 | 71.56
79 | CS(=O)(=O)N1CC(c2ccnc(Nc3ccccn3)n2)C1 | 3.174
80 | CCC1CCCCCN1C(=O)c1cc(C#N)c(SC)[nH]c1=O (stereo not given) | -5.356
81 | COC(=O)N1CCC(CNC(=O)C2CCN(S(C)(=O)=O)CC2)CC1 | -2.459
82 | Cc1cc(C)nc(N2CCC(Cn3cc(C(N)=O)cn3)CC2)n1 | -23.62
83 | CCOc1cc(CN(C)CCCC#N)ccc1OC(F)F | 7.532
84 | Cc1cnn(CC2CCCN2CCCc2nc3ccccc3o2)c1 (stereo not given) | 32.71
85 | COCCCN1C(=O)CC(N2CCN(c3ccc(F)cc3)CC2)C1=O (stereo not given) | 4.554
86 | COCC(=O)NCCc1nc2cc(-c3ccc(OC)cc3)ncn2n1 | 48.11
87 | COCC(=O)N1CCCC(c2cc(C(F)F)n3ncnc3n2)C1.Cl (stereo not given) | -7.323
88 | CCC(C)(C)NC(=O)c1nnn(-c2cccc3c2CCN(C)C3)c1C | -0.0817

Row | Compound | Percent Effect [%]
89 | CCc1sc(-c2nnc(CNCCn3cc(C)cn3)o2)cc1C | 69.26
90 | CC(=O)c1ccc(N2CCCC(CO)(Cc3ccccc3C)C2)nc1 (stereo not given) | 13.02
91 | Cc1noc([C@H]2C[C@H]3OCC[C@H]3N(C3CCC3)C2)n1.O=C(O)C(F)(F)F | -34.16
92 | Cc1noc(C)c1CN1CCC2(CC1)NC(=O)CC2c1cnn(C)c1 (stereo not given) | 47.68
93 | Cc1ccc(CN2CCN(CC(=O)Nc3ccc4nsnc4c3)CC2)o1 | 54.44
94 | Cc1ccccc1CN(C)CC(O)COCc1ccccc1Cl (stereo not given) | -1.891
95 | COc1cccc(CNC(=O)CN2CCCC(Cn3cncn3)C2)c1 (stereo not given) | -43.6
96 | COc1cccc(S(=O)(=O)N2CCOC(C)(C(N)=O)C2)c1 (stereo not given) | 8.35
97 | CCN(CCn1c(=O)oc2ccccc21)CC1CCOCC1 | 48
98 | CCCc1ccc(C(C)Nc2ncnc3c2CCNC3)cc1 (stereo not given) | 32.1
99 | CCN1N=C(C(=O)N2CCCC(c3nc(C)c(C)s3)C2)CCC1=O (stereo not given) | -28.99
100 | O=C(c1ccoc1)N1CC[C@@H]2O[C@@H](COCc3ccncc3)CC[C@@H]21 | 17.45
101 | O=C(c1cccnc1)N1CCc2[nH]nc(Nc3ccccc3)c2C1 | 46.76
102 | COC(=O)CCC(=O)N(Cc1ccc2cc[nH]c2c1)C1CC1 | 90.28
103 | CNS(=O)(=O)c1cccc(S(=O)(=O)Nc2ncc(C)s2)c1 | 51.19
104 | Cc1c(CN2CCc3nc4sccc4c(=O)n3CC2)cnn1C.Cl | 51.95
105 | CCc1cnc(NC(=O)NC2CCN(C3CCCC3)CC2)s1 | -3.242
106 | CN1CCN(Cc2cccnc2)C(=O)C12CCN(Cc1ccco1)CC2.O=C(O)C(F)(F)F.O=C(O)C(F)(F)F.O=C(O)C(F)(F)F | 15.2
107 | CC1c2cc(F)ccc2CCN1C(=O)c1[nH]c(=O)[nH]c(=O)c1N (stereo not given) | 102.8
108 | CC(C)C(=O)N1CC[C@H]2N(C)CC[C@@]2(C(=O)N2CCOCC2)CC1.O=C(O)C(F)(F)F | -25.99
109 | CNc1nc(CS(=O)(=O)c2ccccc2)cs1 | 106.2
110 | O=C(Nc1cccc(OCc2ccc(F)cc2)c1)C1COCCO1 (stereo not given) | 107.1
